Where “and” joins values, the source holds several entries; their conditions need not be identical. Equal values may be shown once. Results filed as inconclusive are left out. The list shows a part of the results. Calls of active or inactive are those of the source. Unless noted, calls follow the shape of the dose curve; as a rule, active = well fitted curve in the direction sought with a large enough effect; inconclusive = small, poorly fitted or top-dose-only effect, or another doubt; inactive = no such curve, though single readings can be large; an effect the other way counts as inactive or inconclusive.
Columns and labels:
[1] = qHTS profiling for inhibitors of Plasmodium falciparum (3D7) proliferation (AID 743322);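 also: infected erythrocytes exposed to compound for 72 h before lysis; 100% = DMSO vehicle wells and 0% = 0.29 µM artemisinin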; settings: P. falciparum 3D7 proliferation; at 28.7 µM (top of the series) unless noted
Method in brief: (§1)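 Erythrocytes infected with P. falciparum (0.3% parasitemia, 2.5% hematocrit) incubated with compounds 72 h at 37 C, 5% CO2. Lysis with saponin/Triton buffer containing SYBR Green I, overnight at room temperature in the dark; DNA fluorescence (485/535 nm) normalised to 0.29 uM artemisinin and DMSO.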

[2] = qHTS profiling for inhibitors of Plasmodium falciparum (DD2) proliferation (AID 743323; call rule not given here); settings: lower = more inhibition; at 28.7 µM (top of the series) unless noted
Method in brief: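 SYBR Green fluorescence (ex 485, em 535 nm) of lysed cultures gives parasite DNA content; wells normalized to artemisinin (0.29 uM) and DMSO controls. Infected red cells: 0.3% parasitemia, 2.5% hematocrit, 72 h, 37 C.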

[3] = qHTS profiling for inhibitors of Plasmodium falciparum (HB3) proliferation (AID 743324); settings: Plasmodium falciparum HB3 blood-stage proliferation; at 28.7 µM (top of the series) unless noted;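 also: 100% = DMSO vehicle wells and 0% = artemisinin-treated control wells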
Method in brief: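 P. falciparum HB3 grown in erythrocytes (0.3% parasitemia, 2.5% hematocrit final) with compound for 72 h at 37 C, 5% CO2. Parasite DNA detected by SYBR Green after saponin/triton lysis overnight; normalized to 0.29 uM artemisinin and DMSO.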

[4] = qHTS Assay for Identifying Gametocytocidal Compounds (AID 743244); also: potency is read from the fitted curve at half-maximal effect;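 as to max response: % is scaled to controls: 0 for no effect and ±100 for the full control effect; actives lower the fluorescent signal which means gametocytes are killed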; settings: P. falciparum 3D7 stage III-V gametocytes, alamarBlue, 72 h; max response: stronger effect = lower value
Method in brief: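 Using 20,000 stage III–V 3D7 gametocytes per well, compounds were incubated 72 h under 37 °C/5% CO2. Viability was then assessed by 24 h alamarBlue reduction, measured fluorometrically at 525/598 nm.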

[5] = target: Bifunctional 3'-5' exonuclease/ATP-dependent helicase WRN (Homo sapiens) (UniProt Q14191); test: qHTS for Inhibitors of WRN Helicase: Confirmatory Assay for Cherry-picked Compounds. (AID 720497); settings: WRN helicase DNA unwinding, fluorescence kinetic; series mostly up to 57.1 µM; also: nearly all actives have a fitted effect of over 65% in size
Method in brief: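 WRN at 20 nM final was preincubated with compound for 15 min at room temperature; the reaction was started with 100 nM forked duplex oligonucleotide and 2 mM ATP (final). Red fluorescence (ex 525/em 598 nm) was read kinetically, with inhibition normalized to enzyme-only and buffer-only wells.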

[6] = qHTS for Inhibitors of WRN Helicase: Thiazole Orange DNA Binding Counterscreen (AID 720499); settings: thiazole orange DNA binding displacement, fluorescence; series mostly up to 57.1 µM;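 also: drop in dye fluorescence marks compound binding to DNA; % is scaled to controls: 0 for no effect and ±100 for the full control effect; nearly all actives have a fitted effect of over 60% in size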
Method in brief: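 Compounds were pin-transferred into 50 nM unlabeled DNA premixed with 100 nM thiazole orange. After 15 min at room temperature, fluorescence (ex 480 nm, em 530 nm) was read; loss of signal flags dye displacement from nonspecific DNA binders.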

[7] = target: RecQ-like DNA helicase BLM (Homo sapiens) (UniProt P54132); test: qHTS for Inhibitors of WRN Helicase: BLM Helicase Counterscreen for WRN Inhibitors (AID 720503); settings: Recombinant BLM helicase DNA unwinding, red fluorescence; series mostly up to 57.1 µM;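 also: plate controls were DMSO vehicle for no effect and enzyme-free control wells for full effect; nearly all actives have a fitted effect of over 60% in size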
Method in brief: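 BLM (1 nM) was preincubated with compounds for 15 min at room temperature in Tris-HCl pH 8.0, 50 mM NaCl, 2 mM MgCl2 buffer. Unwinding started with 100 nM DNA and 2 mM ATP (final); red fluorescence was read twice, 15 min apart.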

[8] = target: DNA polymerase eta (Homo sapiens) (UniProt Q9Y253); test: qHTS for Inhibitors of Polymerase Eta: Confirmatory Assay for Cherry-picked Compounds (AID 720502); settings: Pol eta primer extension, TAMRA/BHQ fluorescence, 10 min; also: potency is read from the fitted curve at half-maximal effect
Method in brief: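 The reaction starts with 50 nM final labeled DNA substrate added to Pol eta (10 nM) that had sat with compound for 15 min. TAMRA emission at 598 nm is read at 0 and 10 min.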

[9] = qHTS assay for environmental chemicals that activate the Aryl hydrocarbon Receptor (AhR) signaling pathway (AID 651777); settings: 1A2-DRE human hepatoma cells, luciferase, 24 h; activation: stronger effect = higher value; also: % of control where 0% means no effect; nearly all actives have a fitted effect of over 15% in size
Method in brief: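 1A2-DRE human hepatoma reporter line; 1,200 cells/well; cmpd or DMSO 24 h, 37 C/5% CO2; One-Glo 30 min RT; luciferase lum.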

[10] = target: Peroxisome proliferator-activated receptor alpha (Homo sapiens) (UniProt Q07869); test: qHTS assay for small molecule agonists of the peroxisome proliferator-activated receptor alpha (PPARalpha) signaling pathway (AID 651778); settings: PathHunter PPARalpha complementation, chemiluminescence, 6 h; max response: stronger effect = higher value; also: % of control where 0% means no effect
Method in brief: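 Chemiluminescence from complemented enzyme reported PPARalpha activation in cells after 6 hr of compound treatment at 37 C. The detection reagent was incubated for 60 min at room temperature, and compounds were scored as agonists.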

[11] = qHTS assay for small molecule agonists of the antioxidant response element (ARE) signaling pathway measured by Nrf2-dependant transcriptional activity (AID 720636; active = well fitted curve in the direction sought with a large enough effect in the repeat runs; an effect the other way counts as inactive or inconclusive;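 also: HepG2 cells with an ARE-driven luciferase reporter; % of control where 0% means no effect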); settings: ARE-luc HepG2, Nrf2 luciferase reporter, 16 h; series mostly up to 92.4 µM
Method in brief: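 Cells: ARE-luc HepG2 with Nrf2-responsive luciferase. Medium contained 1% dialyzed FBS. Compound exposure lasted 16 hr at 37 C and 5% CO2, followed by ONE-Glo luciferase detection.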

[12] = qHTS assay for small molecule agonists of the antioxidant response element (ARE) signaling pathway measured by Nrf2-dependant transcriptional activity - cell viability counter screen (AID 720653; active = well fitted curve in the direction sought with a large enough effect in the repeat runs; an effect the other way counts as inactive or inconclusive; also: potency is read from the fitted curve at half-maximal effect); settings: ARE-bla HepG2 viability, CellTiter-Glo ATP luminescence, 16 h; max response: stronger effect = lower value
Method in brief: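 Cytotoxicity counter screen: intracellular ATP quantified by CellTiter-Glo luminescence in the same ARE-bla HepG2 plates, after 16 h compound exposure and a 2 h beta-lactamase substrate step.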

[13] = qHTS assay for cell viability of HEK293 cells (AID 743288); settings: ATP luminescence (CellTiter-Glo), 18 h; max response: stronger effect = lower value; also: potency is read from the fitted curve at half-maximal effect; nearly all actives have a fitted effect of over 50% in size
Method in brief: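 Parental HEK293 cells were seeded at 2,000 cells/well, rested at least 5 h at 37 C, then exposed to compounds in DMSO for 18 h at 37 C. Viability was read as ATP-dependent luciferase luminescence after 30 min at room temperature.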

[14] = qHTS assay for cell viability of the p53RE-bla HCT-116 cell line (AID 743292); settings: p53RE-bla HCT-116 viability, ATP luminescence, 16 h; series mostly up to 95 µM; also: potency is read from the fitted curve at half-maximal effect; nearly all actives have a fitted effect of over 55% in size
Method in brief: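 HCT-116 p53RE-bla cells seeded 4,000/well; 5 h at 37 C; compound (DMSO) added; 16 h at 37 C; CellTiter-Glo added, 30 min RT; luminescence read.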

[15] = qHTS profiling of the MIPE4 collection as inhibitors of Plasmodium falciparum (3D7) proliferation (AID 743344; call rule not given here;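 also: scaled between DMSO vehicle wells and 0.29 µM artemisinin as full inhibition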); settings: P. falciparum 3D7 in erythrocytes, SYBR Green DNA fluorescence, 72 h; at 5.51 µM (top of the series) unless noted
Method in brief: as §1

[16] = qHTS profiling of the MIPE4 collection as inhibitors of Plasmodium falciparum (DD2) proliferation (AID 743345; call rule not given here); settings: P. falciparum Dd2 in erythrocytes, SYBR Green DNA, 72 h; at 5.51 µM (top of the series) unless noted
Method in brief: as §1

[17] = qHTS profiling of the MIPE4 collection as inhibitors of Plasmodium falciparum (DD2) proliferation (Rep 2) (AID 743346; call rule not given here); settings: P. falciparum Dd2 in erythrocytes, SYBR Green DNA, 72 h; at 5.51 µM (top of the series) unless noted
Method in brief: as §1

[18] = qHTS profiling of the MIPE4 collection as inhibitors of Plasmodium falciparum (HB3) proliferation (AID 743347; call rule not given here;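 also: plate controls were DMSO vehicle wells for no effect and artemisinin wells for full effect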); settings: P. falciparum HB3 in erythrocytes, SYBR Green DNA, 72 h; at 5.51 µM (top of the series) unless noted
Method in brief: as §1

Sequence of Bifunctional 3'-5' exonuclease/ATP-dependent helicase WRN (Homo sapiens) (Q14191 whole entry, looked up): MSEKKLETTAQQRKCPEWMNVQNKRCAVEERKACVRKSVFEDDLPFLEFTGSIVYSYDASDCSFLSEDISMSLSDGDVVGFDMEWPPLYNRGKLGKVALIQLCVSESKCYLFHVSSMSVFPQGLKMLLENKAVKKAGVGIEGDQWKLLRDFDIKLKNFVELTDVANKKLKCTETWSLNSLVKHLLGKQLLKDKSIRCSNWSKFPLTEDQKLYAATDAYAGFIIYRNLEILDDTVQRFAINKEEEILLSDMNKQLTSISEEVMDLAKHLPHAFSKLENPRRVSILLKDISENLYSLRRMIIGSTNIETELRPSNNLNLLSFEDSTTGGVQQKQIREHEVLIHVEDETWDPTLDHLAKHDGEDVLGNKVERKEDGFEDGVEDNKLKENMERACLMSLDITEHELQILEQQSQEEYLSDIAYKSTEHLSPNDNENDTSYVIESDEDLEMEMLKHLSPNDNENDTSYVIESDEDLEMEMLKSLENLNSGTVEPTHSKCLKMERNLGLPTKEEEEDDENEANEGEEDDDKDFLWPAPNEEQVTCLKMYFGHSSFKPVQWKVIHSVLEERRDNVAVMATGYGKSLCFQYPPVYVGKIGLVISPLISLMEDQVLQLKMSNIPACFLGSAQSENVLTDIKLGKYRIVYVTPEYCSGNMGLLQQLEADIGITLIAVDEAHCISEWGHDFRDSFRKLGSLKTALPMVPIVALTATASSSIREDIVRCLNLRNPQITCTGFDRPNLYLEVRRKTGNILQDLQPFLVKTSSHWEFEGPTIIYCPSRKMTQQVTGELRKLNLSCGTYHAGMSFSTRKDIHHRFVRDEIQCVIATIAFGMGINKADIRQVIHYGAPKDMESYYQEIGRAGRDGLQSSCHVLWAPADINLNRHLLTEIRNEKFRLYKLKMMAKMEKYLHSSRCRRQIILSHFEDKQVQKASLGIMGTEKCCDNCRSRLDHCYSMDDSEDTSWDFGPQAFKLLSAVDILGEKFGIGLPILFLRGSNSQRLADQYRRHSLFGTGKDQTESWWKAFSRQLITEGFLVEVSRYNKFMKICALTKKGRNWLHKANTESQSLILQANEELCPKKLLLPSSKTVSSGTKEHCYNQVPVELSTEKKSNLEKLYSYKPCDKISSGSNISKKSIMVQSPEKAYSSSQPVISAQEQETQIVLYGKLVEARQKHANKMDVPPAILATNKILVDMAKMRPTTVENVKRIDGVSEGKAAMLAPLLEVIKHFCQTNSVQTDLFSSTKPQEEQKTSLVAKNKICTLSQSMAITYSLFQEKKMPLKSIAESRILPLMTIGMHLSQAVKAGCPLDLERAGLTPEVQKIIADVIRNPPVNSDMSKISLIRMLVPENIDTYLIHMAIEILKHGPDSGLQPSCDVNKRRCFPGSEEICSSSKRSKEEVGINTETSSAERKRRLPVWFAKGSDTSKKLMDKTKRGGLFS
Sequence of RecQ-like DNA helicase BLM (Homo sapiens) (P54132 whole entry, looked up): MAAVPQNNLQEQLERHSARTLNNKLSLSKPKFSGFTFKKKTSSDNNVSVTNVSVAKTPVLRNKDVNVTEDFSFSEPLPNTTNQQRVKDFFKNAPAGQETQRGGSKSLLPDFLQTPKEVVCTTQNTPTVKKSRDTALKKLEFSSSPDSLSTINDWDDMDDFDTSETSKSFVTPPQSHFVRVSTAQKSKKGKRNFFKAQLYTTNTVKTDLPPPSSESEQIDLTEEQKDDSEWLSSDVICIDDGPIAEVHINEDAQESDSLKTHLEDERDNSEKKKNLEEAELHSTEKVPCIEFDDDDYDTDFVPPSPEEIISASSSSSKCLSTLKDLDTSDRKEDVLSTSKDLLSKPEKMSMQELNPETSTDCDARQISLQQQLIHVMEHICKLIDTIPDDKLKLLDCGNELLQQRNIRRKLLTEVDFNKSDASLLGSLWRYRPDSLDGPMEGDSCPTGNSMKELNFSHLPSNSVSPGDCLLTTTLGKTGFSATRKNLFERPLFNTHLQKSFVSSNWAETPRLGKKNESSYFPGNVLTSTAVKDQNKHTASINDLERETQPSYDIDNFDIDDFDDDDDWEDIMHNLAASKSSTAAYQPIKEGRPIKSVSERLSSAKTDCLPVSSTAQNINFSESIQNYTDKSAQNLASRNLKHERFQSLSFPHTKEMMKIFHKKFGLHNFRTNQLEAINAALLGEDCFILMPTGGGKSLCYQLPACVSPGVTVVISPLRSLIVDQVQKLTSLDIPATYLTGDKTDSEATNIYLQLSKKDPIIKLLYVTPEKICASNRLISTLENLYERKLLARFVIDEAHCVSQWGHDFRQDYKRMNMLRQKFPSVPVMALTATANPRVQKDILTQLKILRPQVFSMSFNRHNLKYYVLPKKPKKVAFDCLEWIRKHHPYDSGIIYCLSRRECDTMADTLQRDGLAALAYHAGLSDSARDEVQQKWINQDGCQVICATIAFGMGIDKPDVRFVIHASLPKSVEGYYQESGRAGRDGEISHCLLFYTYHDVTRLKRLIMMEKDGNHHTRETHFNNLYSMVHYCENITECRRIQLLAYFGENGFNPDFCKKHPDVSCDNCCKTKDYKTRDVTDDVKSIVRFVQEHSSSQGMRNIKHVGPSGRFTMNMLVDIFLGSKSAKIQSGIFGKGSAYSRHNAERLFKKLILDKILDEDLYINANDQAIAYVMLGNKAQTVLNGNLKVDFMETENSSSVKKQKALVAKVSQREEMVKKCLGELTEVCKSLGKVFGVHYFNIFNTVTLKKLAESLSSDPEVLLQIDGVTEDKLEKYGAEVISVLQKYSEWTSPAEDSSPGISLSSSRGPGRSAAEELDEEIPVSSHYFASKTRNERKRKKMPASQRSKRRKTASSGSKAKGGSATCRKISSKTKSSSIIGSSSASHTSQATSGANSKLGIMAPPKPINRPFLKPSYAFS
Sequence of DNA polymerase eta (Homo sapiens) (Q9Y253 whole entry, looked up): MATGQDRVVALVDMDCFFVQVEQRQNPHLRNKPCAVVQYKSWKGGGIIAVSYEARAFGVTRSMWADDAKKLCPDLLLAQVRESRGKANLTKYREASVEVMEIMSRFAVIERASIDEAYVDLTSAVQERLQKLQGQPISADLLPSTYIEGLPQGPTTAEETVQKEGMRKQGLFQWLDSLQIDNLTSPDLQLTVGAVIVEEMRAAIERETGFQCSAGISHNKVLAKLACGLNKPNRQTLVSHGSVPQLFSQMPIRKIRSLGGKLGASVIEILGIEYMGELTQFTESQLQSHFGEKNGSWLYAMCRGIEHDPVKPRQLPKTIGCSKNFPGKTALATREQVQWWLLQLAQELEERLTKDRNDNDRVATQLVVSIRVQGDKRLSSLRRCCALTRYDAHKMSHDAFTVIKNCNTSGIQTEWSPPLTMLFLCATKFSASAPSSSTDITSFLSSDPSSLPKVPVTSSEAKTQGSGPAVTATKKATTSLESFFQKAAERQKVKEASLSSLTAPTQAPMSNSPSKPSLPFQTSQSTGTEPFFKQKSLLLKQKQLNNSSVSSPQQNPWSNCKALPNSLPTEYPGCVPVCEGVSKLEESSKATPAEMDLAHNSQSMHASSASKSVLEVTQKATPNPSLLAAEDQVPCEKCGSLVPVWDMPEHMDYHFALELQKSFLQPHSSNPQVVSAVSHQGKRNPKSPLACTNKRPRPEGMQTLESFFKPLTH
Sequence of Peroxisome proliferator-activated receptor alpha (Homo sapiens) (Q07869 whole entry, looked up): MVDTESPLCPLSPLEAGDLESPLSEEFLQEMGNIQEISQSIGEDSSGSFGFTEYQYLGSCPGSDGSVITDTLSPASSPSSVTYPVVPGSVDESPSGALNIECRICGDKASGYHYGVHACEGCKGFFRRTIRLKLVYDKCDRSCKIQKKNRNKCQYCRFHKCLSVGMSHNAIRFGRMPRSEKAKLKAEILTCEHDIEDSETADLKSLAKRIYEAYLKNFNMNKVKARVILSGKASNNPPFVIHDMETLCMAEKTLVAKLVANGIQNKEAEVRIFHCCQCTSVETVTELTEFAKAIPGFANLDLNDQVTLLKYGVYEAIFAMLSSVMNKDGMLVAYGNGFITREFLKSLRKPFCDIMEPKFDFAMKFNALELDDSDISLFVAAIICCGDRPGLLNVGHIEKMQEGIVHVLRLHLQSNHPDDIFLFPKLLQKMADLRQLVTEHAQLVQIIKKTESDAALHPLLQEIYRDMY

## CCCCN(CCCC)CCC(OC(=O)O[C@@H]1CCC[C@]2(C1)OOC1(O2)C2CC3CC(C2)CC1C3)c1cc2c(Cl)cc(Cl)cc2c2cc(C(F)(F)F)ccc12 (stereo partly specified)
[1]
  remaining parasite growth % (stronger effect = lower value): -0.394%
[2]
  activity, percent of control: 0.0994%
[3]
  remaining proliferation (% of control), lower = more inhibition: 0.359%

## CC[C@@]1([C@@H]2O[C@@H]([C@H]3O[C@@](O)(CO)[C@H](C)C[C@@H]3C)C[C@@H]2C)CC[C@H]([C@]2(C)CC[C@]3(C[C@H](O)[C@@H](C)[C@@H]([C@@H](C)[C@@H](OC)[C@H](C)C(=O)O)O3)O2)O1 (stereo in doubt)
[4]
  Potency: 891 nM (active) and 166 nM (active)

## CSc1cccc(NC(=O)CC[C@H]2O[C@@H]3O[C@]4(C)CC[C@H]5[C@H](C)CC[C@@H]([C@@H]2C)[C@@]35OO4)c1
[1]
  remaining parasite growth % (stronger effect = lower value): -0.517%
[2]
  activity, percent of control: 0.0476%
[3]
  remaining proliferation (% of control), lower = more inhibition: 0.997%

## CCC(C(=O)O)C1OC(C(C)C(O)C(C)C(=O)C(CC)C2OC3(C=CC(O)C4(CCC(C)(C5CCC(O)(CC)C(C)O5)O4)O3)C(C)CC2C)C(C)CC1C (stereo unspecified)
[4]
  Potency: 60.5 nM (active)

## C[C@@H]1[C@H](O)[C@@H](C)/C=C/C=C/CC/C=C/C=C/C=C/C=C/[C@H](O[C@H]2O[C@@H](C)[C@H](O)[C@@H](N)[C@H]2O)CC2O[C@](O)(C[C@@H](O)[C@H](O)CC[C@@H](O)C[C@@H](O)C[C@@H](O)CC(=O)O[C@H]1C)C[C@H](O)[C@H]2C(=O)O
[4]
  max response: -9.77% (inactive)

## Cc1ccc2c(c1)=C/C(=C\c1c(O)[nH]c(=O)[nH]c1=O)C(=O)N=2
[5]
  outcome: inactive
[6]
  outcome: inactive
[7]
  outcome: inactive

## O=C1NC(=O)N(c2ccc(F)cc2)C(=O)/C1=C/c1ccc2c(c1)CCCN2Cc1ccccc1
[8]
  Potency: 84.9 µM (active)

## CC[C@H](C)[C@H]1O[C@]2(C=C[C@@H]1C)C[C@@H]1C[C@@H](C/C=C(\C)[C@@H](O[C@H]3C[C@H](OC)[C@@H](O[C@H]4C[C@H](OC)[C@@H](NC)[C@H](C)O4)[C@H](C)O3)[C@@H](C)/C=C/C=C3\CO[C@@H]4[C@H](O)C(C)=C[C@@H](C(=O)O1)[C@]34O)O2
[9]
  activation: -12% (inactive)
[10]
  max response: 4.77% (inactive)
[11]
  Potency: inactive
[12]
  Potency: 25.1 µM (active)
[13]
  Potency: 50.1 µM (active)
[14]
  Potency: 28.2 µM (active)

## O=C(O)COc1ccccc1/C=C1\C(=O)NC(=O)N(CCC2=CCCCC2)C1=O
[5]
  outcome: inactive
[6]
  outcome: inactive
[7]
  outcome: inactive

## CC(C)(N)CNC(=O)CC1CCC2(CC1)OOC1(O2)C2CC3CC(C2)CC1C3 (stereo unspecified)
[15]
  parasite growth, % of DMSO control: 4.69% [at 28.5 µM]
[16]
  parasite growth remaining, % of DMSO control (lower = more inhibition): 6.94% [at 28.5 µM]
[17]
  parasite growth, % of control (lower = inhibition): 27.3% [at 28.5 µM]
[18]
  growth, % of control: 5.72% [at 28.5 µM]

Source: PubChem BioAssay (NCATS)
